# Test results taken from ChEMBL document CHEMBL1961873, “Compounds: GSK PKIS; Assays: Nanosyn kinase panel” (2012).
# Tests used:
# [1] = target: Protein kinase C gamma type (Homo sapiens) (UniProt P05129); conditions: at 1 µM;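 note: each value is an averaged percent inhibition of the enzyme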
# [2] = target: T1, Protein kinase C iota type (Homo sapiens) (UniProt P41743); conditions: at 0.1 µM
# T1 sequence (whole entry): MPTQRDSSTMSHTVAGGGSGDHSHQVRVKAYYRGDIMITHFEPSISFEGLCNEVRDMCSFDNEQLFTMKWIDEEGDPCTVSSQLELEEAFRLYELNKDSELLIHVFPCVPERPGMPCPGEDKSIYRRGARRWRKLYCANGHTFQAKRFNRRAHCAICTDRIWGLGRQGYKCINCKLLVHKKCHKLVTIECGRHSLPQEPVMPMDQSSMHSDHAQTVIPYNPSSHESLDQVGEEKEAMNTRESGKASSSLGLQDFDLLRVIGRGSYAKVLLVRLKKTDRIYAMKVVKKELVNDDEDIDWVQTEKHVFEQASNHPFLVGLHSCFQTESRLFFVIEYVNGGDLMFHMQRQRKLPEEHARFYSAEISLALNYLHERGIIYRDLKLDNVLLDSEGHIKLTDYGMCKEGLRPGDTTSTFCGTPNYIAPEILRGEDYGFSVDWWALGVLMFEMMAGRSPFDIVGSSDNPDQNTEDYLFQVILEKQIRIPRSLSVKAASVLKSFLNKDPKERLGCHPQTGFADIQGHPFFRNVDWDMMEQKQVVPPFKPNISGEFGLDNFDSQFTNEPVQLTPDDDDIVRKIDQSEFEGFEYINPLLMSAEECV
# [3] = target: T1, Protein kinase C iota type (Homo sapiens); conditions: at 1 µM
# [4] = target: Protein kinase C theta type (Homo sapiens) (UniProt Q04759); conditions: at 0.1 µM
# [5] = target: Protein kinase C theta type (Homo sapiens) (UniProt Q04759); conditions: at 1 µM
# [6] = target: Protein kinase C beta type (Homo sapiens) (UniProt P05771); conditions: at 0.1 µM
# [7] = target: Protein kinase C beta type (Homo sapiens) (UniProt P05771); conditions: at 1 µM
# [8] = target: T2, Serine/threonine-protein kinase D1 (Homo sapiens) (UniProt Q15139); conditions: at 0.1 µM
# T2 sequence (whole entry): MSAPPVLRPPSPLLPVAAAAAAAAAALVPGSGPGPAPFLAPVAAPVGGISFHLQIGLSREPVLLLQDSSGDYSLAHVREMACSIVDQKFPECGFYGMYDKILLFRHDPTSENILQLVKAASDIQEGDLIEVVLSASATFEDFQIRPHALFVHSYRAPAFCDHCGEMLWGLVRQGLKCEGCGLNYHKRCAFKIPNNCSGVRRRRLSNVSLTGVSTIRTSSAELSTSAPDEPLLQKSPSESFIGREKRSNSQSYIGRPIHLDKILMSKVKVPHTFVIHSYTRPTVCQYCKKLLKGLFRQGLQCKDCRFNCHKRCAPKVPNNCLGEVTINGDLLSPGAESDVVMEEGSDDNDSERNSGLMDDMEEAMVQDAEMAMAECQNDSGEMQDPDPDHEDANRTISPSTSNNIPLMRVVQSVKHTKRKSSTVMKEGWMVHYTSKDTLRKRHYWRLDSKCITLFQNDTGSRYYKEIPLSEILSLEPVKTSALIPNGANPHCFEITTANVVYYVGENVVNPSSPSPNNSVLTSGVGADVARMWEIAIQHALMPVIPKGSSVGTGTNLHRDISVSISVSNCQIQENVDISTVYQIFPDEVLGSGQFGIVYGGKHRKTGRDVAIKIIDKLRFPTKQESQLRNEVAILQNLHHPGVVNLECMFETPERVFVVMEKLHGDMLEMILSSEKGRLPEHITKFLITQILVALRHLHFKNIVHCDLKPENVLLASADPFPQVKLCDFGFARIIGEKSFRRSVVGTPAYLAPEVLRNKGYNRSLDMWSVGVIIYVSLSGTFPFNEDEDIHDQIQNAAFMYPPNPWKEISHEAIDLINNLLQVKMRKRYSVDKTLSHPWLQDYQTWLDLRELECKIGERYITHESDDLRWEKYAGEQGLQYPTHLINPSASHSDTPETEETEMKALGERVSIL
# [9] = target: T2, Serine/threonine-protein kinase D1 (Homo sapiens); conditions: at 1 µM
# [10] = target: T3, Serine/threonine-protein kinase D2 (Homo sapiens) (UniProt Q9BZL6); conditions: at 0.1 µM
# T3 sequence (whole entry): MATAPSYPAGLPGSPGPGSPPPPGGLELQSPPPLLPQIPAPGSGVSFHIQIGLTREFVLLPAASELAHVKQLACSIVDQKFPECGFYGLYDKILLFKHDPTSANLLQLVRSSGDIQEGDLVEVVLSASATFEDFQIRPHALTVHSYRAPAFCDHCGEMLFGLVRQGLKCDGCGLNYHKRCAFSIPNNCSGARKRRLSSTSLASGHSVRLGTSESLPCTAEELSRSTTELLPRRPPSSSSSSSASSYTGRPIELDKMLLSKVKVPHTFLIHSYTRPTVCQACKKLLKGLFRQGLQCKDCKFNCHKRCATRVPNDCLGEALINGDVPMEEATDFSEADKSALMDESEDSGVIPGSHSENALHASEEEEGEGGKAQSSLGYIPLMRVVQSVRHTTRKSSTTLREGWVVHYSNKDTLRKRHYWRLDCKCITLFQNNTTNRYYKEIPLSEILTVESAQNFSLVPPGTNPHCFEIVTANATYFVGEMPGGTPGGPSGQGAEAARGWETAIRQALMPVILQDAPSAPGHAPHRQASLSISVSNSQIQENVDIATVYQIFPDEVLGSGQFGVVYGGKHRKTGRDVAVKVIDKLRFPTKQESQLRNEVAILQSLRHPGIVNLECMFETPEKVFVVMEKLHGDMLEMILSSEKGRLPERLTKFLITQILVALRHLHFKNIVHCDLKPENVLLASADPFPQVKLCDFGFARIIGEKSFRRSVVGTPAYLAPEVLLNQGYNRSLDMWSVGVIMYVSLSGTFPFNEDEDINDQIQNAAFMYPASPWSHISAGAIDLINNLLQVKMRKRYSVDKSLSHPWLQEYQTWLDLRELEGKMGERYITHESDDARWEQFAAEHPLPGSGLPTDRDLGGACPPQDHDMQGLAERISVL
# [11] = target: T3, Serine/threonine-protein kinase D2 (Homo sapiens); conditions: at 1 µM
# [12] = target: T4, Serine/threonine-protein kinase D3 (Homo sapiens) (UniProt O94806); conditions: at 0.1 µM
# T4 sequence (whole entry): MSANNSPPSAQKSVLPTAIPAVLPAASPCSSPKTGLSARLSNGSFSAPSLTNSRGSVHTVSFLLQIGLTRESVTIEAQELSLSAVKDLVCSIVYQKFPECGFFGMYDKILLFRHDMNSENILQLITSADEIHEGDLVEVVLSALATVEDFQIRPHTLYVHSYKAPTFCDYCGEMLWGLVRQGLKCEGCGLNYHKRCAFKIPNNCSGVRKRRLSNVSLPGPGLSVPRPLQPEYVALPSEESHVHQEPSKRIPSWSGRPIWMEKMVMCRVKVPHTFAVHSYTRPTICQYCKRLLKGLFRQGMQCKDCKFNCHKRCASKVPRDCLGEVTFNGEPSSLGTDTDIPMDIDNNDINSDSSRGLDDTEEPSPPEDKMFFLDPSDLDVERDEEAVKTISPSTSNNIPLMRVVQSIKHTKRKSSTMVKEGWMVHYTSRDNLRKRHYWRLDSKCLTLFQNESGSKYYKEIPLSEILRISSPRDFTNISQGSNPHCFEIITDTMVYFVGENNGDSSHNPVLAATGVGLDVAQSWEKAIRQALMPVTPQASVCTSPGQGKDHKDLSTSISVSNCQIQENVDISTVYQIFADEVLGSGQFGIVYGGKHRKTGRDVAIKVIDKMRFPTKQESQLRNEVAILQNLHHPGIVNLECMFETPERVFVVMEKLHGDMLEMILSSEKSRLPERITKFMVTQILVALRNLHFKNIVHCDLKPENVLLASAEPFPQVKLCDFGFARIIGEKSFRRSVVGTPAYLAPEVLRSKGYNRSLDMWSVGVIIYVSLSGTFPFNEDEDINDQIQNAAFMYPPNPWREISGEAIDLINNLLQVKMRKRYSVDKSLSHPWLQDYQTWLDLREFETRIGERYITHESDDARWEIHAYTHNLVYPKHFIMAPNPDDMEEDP
# [13] = target: T4, Serine/threonine-protein kinase D3 (Homo sapiens); conditions: at 1 µM
# [14] = target: T5, cGMP-dependent protein kinase 1 (Homo sapiens) (UniProt Q13976); conditions: at 0.1 µM
# T5 sequence (whole entry): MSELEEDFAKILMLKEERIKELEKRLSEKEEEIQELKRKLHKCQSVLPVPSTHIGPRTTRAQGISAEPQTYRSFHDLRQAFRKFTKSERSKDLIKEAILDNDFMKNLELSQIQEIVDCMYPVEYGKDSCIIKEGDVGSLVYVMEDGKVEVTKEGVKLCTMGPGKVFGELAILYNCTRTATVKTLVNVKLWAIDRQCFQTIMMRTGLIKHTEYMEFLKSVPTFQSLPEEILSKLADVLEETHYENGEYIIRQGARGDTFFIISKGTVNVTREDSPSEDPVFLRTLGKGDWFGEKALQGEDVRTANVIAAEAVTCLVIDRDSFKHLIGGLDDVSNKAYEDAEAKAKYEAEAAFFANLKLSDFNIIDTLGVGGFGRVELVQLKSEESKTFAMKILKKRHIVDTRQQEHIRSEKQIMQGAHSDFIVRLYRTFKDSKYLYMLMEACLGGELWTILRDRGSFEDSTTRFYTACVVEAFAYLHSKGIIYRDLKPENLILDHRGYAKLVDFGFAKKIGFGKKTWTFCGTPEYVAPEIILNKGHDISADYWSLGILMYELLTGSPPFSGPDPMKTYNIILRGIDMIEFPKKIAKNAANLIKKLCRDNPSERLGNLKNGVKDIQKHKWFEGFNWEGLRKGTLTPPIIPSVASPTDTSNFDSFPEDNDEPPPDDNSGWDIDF
# [15] = target: T5, cGMP-dependent protein kinase 1 (Homo sapiens); conditions: at 1 µM
# [16] = target: T6, cGMP-dependent protein kinase 2 (Homo sapiens) (UniProt Q13237); conditions: at 0.1 µM
# T6 sequence (whole entry): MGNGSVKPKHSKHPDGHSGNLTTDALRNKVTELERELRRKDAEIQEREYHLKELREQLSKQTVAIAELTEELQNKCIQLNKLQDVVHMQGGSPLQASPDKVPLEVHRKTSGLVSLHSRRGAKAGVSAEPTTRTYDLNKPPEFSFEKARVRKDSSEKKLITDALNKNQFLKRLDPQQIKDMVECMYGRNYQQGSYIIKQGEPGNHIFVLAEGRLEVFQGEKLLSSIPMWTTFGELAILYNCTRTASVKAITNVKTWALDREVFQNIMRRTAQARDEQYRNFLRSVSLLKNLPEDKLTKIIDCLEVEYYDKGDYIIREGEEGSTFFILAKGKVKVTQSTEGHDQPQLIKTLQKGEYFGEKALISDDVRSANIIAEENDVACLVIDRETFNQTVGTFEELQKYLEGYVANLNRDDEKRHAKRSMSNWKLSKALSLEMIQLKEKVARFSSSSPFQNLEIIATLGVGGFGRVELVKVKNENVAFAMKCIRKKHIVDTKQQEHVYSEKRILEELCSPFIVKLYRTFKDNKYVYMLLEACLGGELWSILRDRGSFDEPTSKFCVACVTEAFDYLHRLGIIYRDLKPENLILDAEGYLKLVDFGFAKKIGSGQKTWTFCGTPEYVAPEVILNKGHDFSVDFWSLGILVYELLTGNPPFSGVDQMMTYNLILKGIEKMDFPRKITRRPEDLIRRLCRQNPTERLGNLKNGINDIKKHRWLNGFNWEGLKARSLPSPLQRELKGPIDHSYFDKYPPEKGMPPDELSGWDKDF
# [17] = target: T6, cGMP-dependent protein kinase 2 (Homo sapiens); conditions: at 1 µM
# [18] = target: T7, cAMP-dependent protein kinase catalytic subunit PRKX (Homo sapiens) (UniProt P51817); conditions: at 0.1 µM
# T7 sequence (whole entry): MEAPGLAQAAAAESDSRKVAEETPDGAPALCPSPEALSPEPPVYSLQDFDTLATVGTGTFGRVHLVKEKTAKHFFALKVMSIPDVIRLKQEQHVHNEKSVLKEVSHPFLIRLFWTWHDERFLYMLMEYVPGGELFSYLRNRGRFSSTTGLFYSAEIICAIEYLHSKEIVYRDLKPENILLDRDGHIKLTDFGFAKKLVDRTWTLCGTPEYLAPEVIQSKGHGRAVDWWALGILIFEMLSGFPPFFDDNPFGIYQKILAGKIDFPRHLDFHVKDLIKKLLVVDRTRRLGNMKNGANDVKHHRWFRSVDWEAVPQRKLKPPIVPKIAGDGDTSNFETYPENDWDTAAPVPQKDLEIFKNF
# [19] = target: T7, cAMP-dependent protein kinase catalytic subunit PRKX (Homo sapiens); conditions: at 1 µM
# [20] = target: Rho-associated protein kinase 1 (Homo sapiens) (UniProt Q13464); conditions: at 0.1 µM;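 note: values are mean percent inhibition of ROCK1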
# Chain of Rho-associated protein kinase 1 (Homo sapiens) (Q13464 2-1354 limits assumed): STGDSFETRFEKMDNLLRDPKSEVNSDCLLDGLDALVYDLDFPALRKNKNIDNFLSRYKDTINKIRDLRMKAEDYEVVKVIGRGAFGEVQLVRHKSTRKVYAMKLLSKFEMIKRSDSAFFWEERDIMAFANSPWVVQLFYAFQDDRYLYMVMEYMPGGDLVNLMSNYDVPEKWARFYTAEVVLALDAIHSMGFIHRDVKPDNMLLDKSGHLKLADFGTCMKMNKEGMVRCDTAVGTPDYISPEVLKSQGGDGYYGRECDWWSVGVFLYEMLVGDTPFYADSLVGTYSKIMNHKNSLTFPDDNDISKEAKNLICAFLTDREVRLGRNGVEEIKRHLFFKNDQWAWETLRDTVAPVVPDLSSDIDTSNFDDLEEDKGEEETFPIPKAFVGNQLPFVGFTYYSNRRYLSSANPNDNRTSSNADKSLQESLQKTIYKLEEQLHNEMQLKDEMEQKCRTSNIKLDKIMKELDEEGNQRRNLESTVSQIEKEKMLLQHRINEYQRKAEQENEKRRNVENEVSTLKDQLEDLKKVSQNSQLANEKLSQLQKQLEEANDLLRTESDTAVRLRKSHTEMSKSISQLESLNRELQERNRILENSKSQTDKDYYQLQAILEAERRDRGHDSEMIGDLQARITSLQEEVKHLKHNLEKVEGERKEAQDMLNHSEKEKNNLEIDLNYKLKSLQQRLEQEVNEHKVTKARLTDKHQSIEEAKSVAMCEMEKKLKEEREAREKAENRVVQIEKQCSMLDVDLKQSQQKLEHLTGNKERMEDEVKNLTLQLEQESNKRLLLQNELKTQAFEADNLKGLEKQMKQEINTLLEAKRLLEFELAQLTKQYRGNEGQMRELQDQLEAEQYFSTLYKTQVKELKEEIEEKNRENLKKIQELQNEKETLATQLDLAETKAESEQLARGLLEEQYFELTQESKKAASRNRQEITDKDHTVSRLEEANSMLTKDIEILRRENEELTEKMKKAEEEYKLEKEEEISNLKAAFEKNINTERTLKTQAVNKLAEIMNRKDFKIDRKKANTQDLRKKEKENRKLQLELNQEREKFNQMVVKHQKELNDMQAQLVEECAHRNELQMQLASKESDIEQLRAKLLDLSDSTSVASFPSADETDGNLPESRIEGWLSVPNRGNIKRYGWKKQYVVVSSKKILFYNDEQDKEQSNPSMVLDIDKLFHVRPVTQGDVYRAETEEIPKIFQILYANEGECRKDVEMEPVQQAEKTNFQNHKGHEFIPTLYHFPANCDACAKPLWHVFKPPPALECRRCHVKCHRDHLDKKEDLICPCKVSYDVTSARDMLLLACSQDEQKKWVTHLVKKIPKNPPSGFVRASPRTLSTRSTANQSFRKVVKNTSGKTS
# Chain of Protein kinase C beta type (Homo sapiens) (P05771 2-671 limits assumed): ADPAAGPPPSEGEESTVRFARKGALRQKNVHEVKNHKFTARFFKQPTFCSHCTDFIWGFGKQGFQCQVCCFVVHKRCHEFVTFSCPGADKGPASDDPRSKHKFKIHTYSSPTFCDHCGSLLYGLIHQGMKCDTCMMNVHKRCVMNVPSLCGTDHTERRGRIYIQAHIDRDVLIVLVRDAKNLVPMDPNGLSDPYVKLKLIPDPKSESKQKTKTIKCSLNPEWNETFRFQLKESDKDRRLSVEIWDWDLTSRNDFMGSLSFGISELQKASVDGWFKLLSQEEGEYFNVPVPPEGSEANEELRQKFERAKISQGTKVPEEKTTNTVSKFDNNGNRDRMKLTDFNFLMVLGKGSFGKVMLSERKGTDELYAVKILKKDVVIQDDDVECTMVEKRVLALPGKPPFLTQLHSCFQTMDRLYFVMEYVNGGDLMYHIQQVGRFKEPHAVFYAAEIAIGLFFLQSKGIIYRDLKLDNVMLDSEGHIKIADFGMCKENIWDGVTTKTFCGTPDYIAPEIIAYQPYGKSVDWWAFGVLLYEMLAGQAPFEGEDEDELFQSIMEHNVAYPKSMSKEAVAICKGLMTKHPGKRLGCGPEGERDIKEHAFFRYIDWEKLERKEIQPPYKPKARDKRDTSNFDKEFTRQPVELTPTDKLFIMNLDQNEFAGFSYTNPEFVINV
# Chain of Protein kinase C theta type (Homo sapiens) (Q04759 whole entry, looked up): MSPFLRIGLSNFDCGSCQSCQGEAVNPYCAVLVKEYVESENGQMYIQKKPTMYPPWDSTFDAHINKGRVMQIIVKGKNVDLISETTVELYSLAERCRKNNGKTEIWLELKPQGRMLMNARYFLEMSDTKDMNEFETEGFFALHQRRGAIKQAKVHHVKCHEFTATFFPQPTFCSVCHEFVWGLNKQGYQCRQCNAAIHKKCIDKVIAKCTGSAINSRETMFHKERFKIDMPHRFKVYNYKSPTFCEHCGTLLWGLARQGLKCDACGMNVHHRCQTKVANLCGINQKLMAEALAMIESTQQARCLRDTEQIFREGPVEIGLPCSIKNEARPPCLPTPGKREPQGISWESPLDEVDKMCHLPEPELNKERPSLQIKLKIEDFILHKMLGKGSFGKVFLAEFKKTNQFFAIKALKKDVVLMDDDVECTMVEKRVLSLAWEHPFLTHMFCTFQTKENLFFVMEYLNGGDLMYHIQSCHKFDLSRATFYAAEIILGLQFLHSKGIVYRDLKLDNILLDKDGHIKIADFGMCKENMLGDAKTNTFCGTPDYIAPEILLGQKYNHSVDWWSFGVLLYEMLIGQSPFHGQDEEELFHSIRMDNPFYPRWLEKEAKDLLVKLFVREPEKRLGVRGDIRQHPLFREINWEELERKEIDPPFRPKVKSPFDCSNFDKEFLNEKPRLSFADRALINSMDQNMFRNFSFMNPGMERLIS
Compound,inhibition [1] [%],inhibition [2] [%],inhibition [3] [%],inhibition [4] [%],inhibition [5] [%],inhibition [6] [%],inhibition [7] [%],inhibition [8] [%],inhibition [9] [%],inhibition [10] [%],inhibition [11] [%],inhibition [12] [%],inhibition [13] [%],inhibition [14] [%],inhibition [15] [%],inhibition [16] [%],inhibition [17] [%],inhibition [18] [%],inhibition [19] [%],inhibition [20] [%]
COc1cc(N2CCN(C(C)C)CC2)ccc1Nc1nc(Nc2ccc(F)cc2C(=O)NC[C@@H](O)CO)c2cc[nH]c2n1,7.34,2.87,0.36,3.85,6.2,1.04,2.5,1.65,13.4,3.16,17.5,3.93,20.7,7.74,35.1,2.82,8.2,2.99,6.02,1.24
C#Cc1cccc(Nc2ncnc3ccc(OCCCCNCCS(C)(=O)=O)cc23)c1,7.74,2.69,1.19,3.71,5.27,1.93,6.61,2.59,25,4.1,26.7,3.35,15,1.04,7.37,2.75,8.83,2.48,4.38,1.86
COc1cc2ncn(-c3cc(OCc4ccccc4C(F)(F)F)c(C(C)=O)s3)c2cc1OC,0.33,0.95,1.41,1.39,0.74,0.72,0.23,3.39,5.09,2.5,2.55,2.93,3.23,1.35,0.72,0.9,0,0.6,0.44,0.94
